Source: PubChem BioAssay (National Center for Advancing Translational Sciences (NCATS))
In the library only some 2.4% were active in any assay of this set; here they are far more common.
TDP1 inh – qHTS Assay for Inhibitors of Tyrosyl-DNA Phosphodiesterase (TDP1); Tyrosyl-DNA phosphodiesterase 1 (Homo sapiens), Q9NUW8; AID 485290, 2010; Potency, µM (titrated, usually from 130 µM), inactives show at the top dose activity change, negative = inhibition, usual class: inhibitors; hit rate 0.28% among 350,000; recombinant TDP1, AlphaScreen DNA substrate cleavage; further: on the % scale 0 is the no-effect control and ±100 the full control effect; nearly all actives have a fitted effect of over 40% in size
Target sequence (Q9NUW8 whole entry, looked up): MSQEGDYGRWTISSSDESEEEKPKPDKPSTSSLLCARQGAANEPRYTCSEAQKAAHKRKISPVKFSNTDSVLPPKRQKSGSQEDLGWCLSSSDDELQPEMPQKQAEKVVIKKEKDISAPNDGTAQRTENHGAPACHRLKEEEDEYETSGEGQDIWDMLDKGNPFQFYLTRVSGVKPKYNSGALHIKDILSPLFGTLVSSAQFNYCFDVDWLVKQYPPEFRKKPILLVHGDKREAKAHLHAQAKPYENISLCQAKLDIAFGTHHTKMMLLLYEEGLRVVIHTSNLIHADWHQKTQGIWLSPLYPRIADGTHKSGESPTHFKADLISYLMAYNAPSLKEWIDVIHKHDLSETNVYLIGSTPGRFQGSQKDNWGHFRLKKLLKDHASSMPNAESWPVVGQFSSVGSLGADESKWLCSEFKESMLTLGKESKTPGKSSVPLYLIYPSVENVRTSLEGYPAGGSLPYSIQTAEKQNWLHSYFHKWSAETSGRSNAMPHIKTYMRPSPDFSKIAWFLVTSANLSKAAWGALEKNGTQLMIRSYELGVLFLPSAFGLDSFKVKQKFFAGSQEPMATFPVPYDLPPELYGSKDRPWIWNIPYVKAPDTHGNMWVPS
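E. coli-derived human Tdp1, 1 nM final. Cpd preinc 15 min RT; substrate 15 nM final, 5 min RT; AS bead mix 10 ug/ml final, 10 min RT. Signal loss = tyrosine-FITC cleavage. No-enzyme wells = max signal.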
POLI inh – qHTS for Inhibitors of Polymerase Iota; DNA polymerase iota (Homo sapiens), Q9UNA4; Pol iota fluorescent replication assay, 10 min; Potency, µM (top dose mostly 115 µM), for the others: at the highest dose activity, negative = inhibition, usual class: inhibitors; hit rate 1% among 390,000; AID 588590, 2011
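Fluorescent replication assay read twice, at 0 min and 10 min after adding 50 nM (final) substrate. Enzyme (10 nM) and compounds were first incubated 15 min at room temperature; enzyme-free buffer wells were negative controls.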
FEN1 inh-1 – qHTS Assay for the Inhibitors of Human Flap endonuclease 1 (FEN1); P39748; hit rate 0.35% among 390,000; Potency, µM (series often up to 114 µM), without a hit: top-dose activity change, negative = inhibition, hits mostly inhibitors; Recombinant FEN1 flap cleavage, fluorescence, 15 min; further: on the % scale 0 is the no-effect control and ±100 the full control effect; nearly all actives have a fitted effect of over 65% in size
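In this screen, 50 nM flap DNA substrate was added to 10 nM FEN1 pretreated with compound for 15 min at room temperature; cleavage was followed with reads at 0 and 15 min, and Hill fitting gave concentration–response parameters.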
POLB inh – qHTS Assay for Inhibitors of DNA Polymerase Beta | P06746 | Pol beta primer extension/strand displacement, fluorescence kinetic | Potency, µM (highest dose often 114 µM), for inactives: top-dose activity change, negative = inhibition, most hits filed as inhibitors | hit rate 1.3% among 340,000; further: on the % scale 0 is the no-effect control and ±100 the full control effect
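Pol beta (10 nM) was preincubated with compound for 15 min at room temperature. The reaction was then started with 50 nM substrate and read immediately and after a further 10 min at room temperature.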
Pol eta inh-1 – qHTS for Inhibitors of Polymerase Eta. DNA polymerase eta (Homo sapiens), Q9Y253. recombinant Pol eta, fluorescent DNA replication assay. Potency, µM (top dose mostly 114 µM), for the others: at the highest dose activity change, negative = inhibition, actives largely listed as inhibitors. hit rate 1.2% among 390,000. AID 588591, 2011; further: on the % scale 0 is the no-effect control and ±100 the full control effect
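Pol eta at 10 nM preincubated with compounds 15 min at room temperature; reaction started with fluorescent substrate (50 nM final) and read kinetically at 0 and 10 min.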
Pol kappa inh-1 – qHTS for Inhibitors of Polymerase Kappa | AID 588579, 2011 | DNA polymerase kappa (Homo sapiens), Q9UBT6 | Potency, µM (highest dose often 107 µM), without a hit: at the highest dose activity, negative = inhibition, most hits filed as inhibitors | purified Pol kappa, fluorescent DNA synthesis assay, 10 min | hit rate 0.53% among 400,000; further: on the % scale 0 is the no-effect control and ±100 the full control effect
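50 nM final substrate added after 15 min RT preincubation of 10 nM Pol kappa with compound; fluorescence read at 0 and 10 min.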
Pol kappa inh-2 – qHTS for Inhibitors of Polymerase Kappa: Confirmatory Assay for Cherry-picked Compounds. shares compounds with Pol eta inh-1. hit rate 76% among 920. purified Pol-kappa, fluorescent strand-displacement substrate. Potency, µM, usual class: inhibitors. AID 720501, 2013
Pol eta inh-2 – qHTS for Inhibitors of Polymerase Eta: Confirmatory Assay for Cherry-picked Compounds. Pol eta primer extension, TAMRA/BHQ fluorescence, 10 min. Potency, µM, most hits filed as inhibitors. hit rate 64% among 2,600. shares compounds with Pol eta inh-1
FEN1 inh-2 – qHTS Assay for the Inhibitors of FEN1: Confirmatory Assay for Cherry-picked Compounds. shares compounds with FEN1 inh-1. FEN1 flap cleavage, TAMRA/BHQ2 fluorogenic DNA substrate. Potency, µM, hits mostly inhibitors. hit rate 79% among 880. AID 720498, 2013; further: nearly all actives have a fitted effect of over 60% in size
An asterisk follows results filed as active; ? = inconclusive; / = not tested or not shown; [ ] = another dose, or the depositor's remark. The call rests on the fitted dose curve; in most records, active means well fitted curve in the direction sought with a large enough effect; inconclusive means small, poorly fitted or top-dose-only effect, or another doubt; inactive means no such curve, though single readings can be large; an effect the other way counts as inactive or inconclusive. Potency means the concentration at half of the fitted maximal effect.

SMILES	TDP1 inh	POLI inh	FEN1 inh-1	POLB inh	Pol eta inh-1	Pol kappa inh-1	Pol eta inh-2	FEN1 inh-2	others
O=C(NC(c1ccco1)c1cc(Cl)c2cccnc2c1O)c1ccsc1 (stereo not given)	/	/	/	/	/	/	/	?
Cc1c(NC(=O)C(C)OC(=O)c2ccc([N+](=O)[O-])s2)c(=O)n(-c2ccccc2)n1C (stereo not given)	6%	?	-2%	10µM*	50µM*	?	?	6*
O=C(O)c1ccc(S(=O)(=O)N[C@@H](Cc2ccc(O)cc2)C(=O)O)cc1	6%	/	/	/	/	/	38*	/	Pol kappa inh-2=11*
Cc1ccn2cc(-c3ccc(O)c(O)c3)nc2c1	/	14µM*	-17%	10µM*	22µM*	20µM*	?	/
CC(=O)OCC1=C(C(=O)O)N2C(=O)C(NC(=O)c3ccc(COc4ccc(Cl)cc4)o3)C2SC1 (stereo not given)	?	?	-10%	?	50µM*	?	38*	/	Pol kappa inh-2=30*
Cc1ccc(CN2[C@H]3CCCC[C@@H]3OCCS2(=O)=O)cc1	/	19%	-3%	/	/	-2%	/	/
Cc1ccccc1OCC(=O)OCC(=O)Nc1ncc(Cl)c(C)c1Cl	-19%[56.1 µM]	?	-8%	/	28µM*	?	?	/	Pol kappa inh-2=?
O=C(O)/C=C/c1cn(-c2ccccc2)nc1-c1ccc(-c2ccc([N+](=O)[O-])cc2)o1	-4%	?	?	28µM*	32µM*	-24%	85*	76*
O=C(O)CN1C(=O)/C(=C\C(Br)=C\c2ccccc2)SC1=S	/	?	?	?	8.9µM*	?	24*	/
CC(NC(=O)c1cnc2ccccc2n1)c1ccccc1 (stereo not given)	/	90%	-10%	6%	-1%	-5%	/	/
Cc1cccc(NC(=O)/C(=C\c2ccc([N+](=O)[O-])o2)NC(=O)c2ccc(Cl)cc2)c1	-1%	?	3%	10µM*	10µM*	?	?	/
Oc1ccc(N=Nc2ccccc2-c2nn[nH]n2)c(O)c1	/	11%	?	32µM*	22µM*	16%	54*	38*
COc1ccc2c(c1)cc(C(=O)N/N=C/c1c(O)c(C(=O)O)cc3ccccc13)n2C	/	?	?	32µM*	40µM*	-22%	85*	85*	Pol kappa inh-2=75*
CC1=CCC(C(=O)O)C(C(=O)NC2CCCCC2)C1 (stereo not given)	32µM*	?	2%	28µM*	20µM*	-41%	85*	/	Pol kappa inh-2=84*
O=C1/C(=C/c2cccnc2)SC(=S)N1CC1CCCO1 (stereo not given)	1%	104%	-5%	26%	-3%	-14%	/	/
O=C(Nc1ccc(S(=O)(=O)O)cc1)c1ccc2c(c1)S(=O)(=O)c1ccccc1C2=O	/	8%	45µM*	/	28µM*	-3%	67*	76*
CC1(C)CC1C(=O)N/C(=C/CCCCSCC(N)C(=O)O)C(=O)O (stereo not given)	10%	/	/	/	/	1%[19.4 µM]	/	/
CCCc1cc(=O)[nH]c(SCC(=O)Nc2sc3c(c2C#N)CCC(C)C3)n1 (stereo not given)	5%	50µM*	-9%	18µM*	25µM*	79µM*	?	/
Cn1nc(-c2ccc(OCC(=O)Nc3ccc(Cl)cc3)cc2)c2ccccc2c1=O	/	-6%	?	7.9µM*	-11%	-19%	/	34*	Pol kappa inh-2=42*
O=C1/C(=C\c2ccco2)SC(=S)N1C1CCS(=O)(=O)C1 (stereo not given)	-5%	20µM*	-27%	40µM*	?	?	?	/
O=C(Nc1ccccc1N1CCCCC1)c1cccc(Cl)c1	/	41%	3%	1%	-15%	-16%	/	/
COc1cccc(C2c3c(ncn(-c4ccccc4Cl)c3=N)Oc3ccc4ccccc4c32)c1 (stereo not given)	4%	/	/	/	/	/	/	/
NC(=O)c1ccc(N=Cc2ccc([N+](=O)[O-])s2)cc1	0%	50µM*	?	?	32µM*	-34%	?	6.7*
O=C(Nc1cccnc1)c1ccc(NS(=O)(=O)c2cc([N+](=O)[O-])ccc2Cl)cc1	0%	?	-1%	?	22µM*	-52%	76*	/
CC(C)(C)CC(C)(C)N=C1Nc2ccc([N+](=O)[O-])cc2N[C@]12C[C@H]1CCCC(=O)N3CC[C@@H](C2)[C@@H]13	/	24%	3%	/	/	5%	/	/
SMILES	TDP1 inh	POLI inh	FEN1 inh-1	POLB inh	Pol eta inh-1	Pol kappa inh-1	Pol eta inh-2	FEN1 inh-2	others
CN(C)C(=S)Nc1cccc(-c2n[nH]c(=S)o2)c1	-5%	38%	-2%	3%	-15%	-14%	/	/
CC[N+](CC)(CC)CCCCOc1ccc2c(c1)C(=O)c1cc(OCCCC[N+](CC)(CC)CC)ccc1-2	/	?	13µM*	-102%	?	-27%	?	21*
CCN(CC)Cc1c(O)c(Cl)cc2c(C)cc(=O)oc12	13µM*	?	-7%	10µM*	20µM*	89µM*	?	/
CC1=CN2C(=N)/C(=C/c3ccc([N+](=O)[O-])o3)C(=O)N=C2S1	3%	16µM*	56µM*	18µM*	4µM*	32µM*	60*	67*
N#CC1=C2SCN(c3ccc(F)cc3)CN2C(=O)CC1c1cccc(F)c1 (stereo not given)	-1%	-16%	-26%	4%	8%	-12%	/	/
O=C(NNC(=O)c1ccccc1Br)c1ccc(Cl)c(Cl)c1	0%	14%	3%	1%	-7%	-7%	/	/
CCOc1c(OC(C)=O)ccc(/C=C/c2ccc3cccc(OC(C)=O)c3n2)c1[N+](=O)[O-]	12%	3%	-17%	2%	-14%	-15%	/	/
Cc1cc(C)c2c(C)ccnc2c1	/	-2%	13%	/	/	5%	/	/
N#C/C(=C\c1ccco1)c1nc2ccccc2s1	3%	110%	12%	2%	-19%	-6%	/	/
